Only some compounds are listed: those with a hit (about 11% of all), similar ones and a draw of the others.
NPR1 antag = blocks ANP-stimulated signaling of human Npr1 receptor; Potency, µM (titrated, usually from 46.3 µM), inactives show at the top dose activity change, negative = inhibition, usual class: inhibitors; HEK293 hNpr1 GloSensor cGMP, ANP-stimulated luminescence; P16066; AID 1347048; 1.6% of 76,000 active; calls by dose curve; further: nearly all actives have a fitted effect of over 60% in size
Target sequence (P16066 whole entry, looked up): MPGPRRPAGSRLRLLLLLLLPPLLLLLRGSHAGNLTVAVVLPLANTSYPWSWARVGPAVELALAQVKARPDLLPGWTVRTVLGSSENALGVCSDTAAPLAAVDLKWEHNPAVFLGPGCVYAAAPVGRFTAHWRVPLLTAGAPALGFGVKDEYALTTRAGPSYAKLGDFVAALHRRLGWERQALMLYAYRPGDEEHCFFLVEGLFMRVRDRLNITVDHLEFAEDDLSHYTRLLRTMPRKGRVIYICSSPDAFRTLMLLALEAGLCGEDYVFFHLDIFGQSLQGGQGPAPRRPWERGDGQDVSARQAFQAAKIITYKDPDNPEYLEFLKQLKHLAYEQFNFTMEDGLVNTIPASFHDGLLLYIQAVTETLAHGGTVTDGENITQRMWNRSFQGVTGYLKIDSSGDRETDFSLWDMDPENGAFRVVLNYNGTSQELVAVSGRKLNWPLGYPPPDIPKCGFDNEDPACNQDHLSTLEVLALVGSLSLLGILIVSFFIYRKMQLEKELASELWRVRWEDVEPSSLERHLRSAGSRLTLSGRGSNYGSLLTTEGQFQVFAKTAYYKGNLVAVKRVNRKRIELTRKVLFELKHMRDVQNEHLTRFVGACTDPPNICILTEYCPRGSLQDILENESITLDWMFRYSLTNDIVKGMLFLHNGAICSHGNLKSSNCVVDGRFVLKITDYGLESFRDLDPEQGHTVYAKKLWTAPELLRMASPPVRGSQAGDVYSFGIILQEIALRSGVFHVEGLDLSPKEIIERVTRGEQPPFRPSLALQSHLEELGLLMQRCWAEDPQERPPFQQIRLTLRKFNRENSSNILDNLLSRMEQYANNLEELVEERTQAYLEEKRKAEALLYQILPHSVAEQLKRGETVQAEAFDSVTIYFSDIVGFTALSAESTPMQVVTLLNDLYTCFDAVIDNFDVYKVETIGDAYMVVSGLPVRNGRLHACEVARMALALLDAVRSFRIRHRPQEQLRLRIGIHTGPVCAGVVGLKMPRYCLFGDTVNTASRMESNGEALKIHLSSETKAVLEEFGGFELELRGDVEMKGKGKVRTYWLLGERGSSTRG
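HEK293 cells stably expressing human Npr1 and cGMP GloSensor pGS-40F, loaded 2 h with 2% GloSensor reagent, given compound 30 min at room temperature. Luminescence read before and 20 min after 0.1 nM hNppA.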
FLuc inh = Photinus pyralis luciferase inhibition. 2.5% of 76,000 active. Potency, µM (top dose mostly 115 µM), hits mostly inhibitors. P08659. purified P. pyralis luciferase, luminescence, biochemical; further: nearly all actives have a fitted effect of over 65% in size
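Luminescence read by CCD imager after adding enzyme (10nM final) to wells holding compound, titrated in qHTS. Substrates 10uM each D-luciferin and ATP; buffer 50mM Tris acetate pH 7.5, 10mM Mg acetate, Tween-20, BSA.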
HEK293 tox = kills HEK 293 cells; 6.6% of 94,000 active; Potency, µM (highest dose often 115 µM), for the others: top-dose activity change, negative = cytotoxicity, most hits filed as inhibitors; HEK 293 viability, ATP luminescence (CellTiter-Glo), 48-72 h; further: nearly all actives have a fitted effect of over 60% in size
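HEK 293 cells seeded at 250 cells/well were exposed to compound for 48 or 72 hr at 37 degree Celsius. Viability taken as ATP content by CellTiter-Glo luminescence.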
NIH3T3 tox = kills NIH 3T3 cells | NIH 3T3 viability, CellTiter-Glo ATP luminescence, 48-72 h | Potency, µM (series often up to 96.7 µM), without a hit: at the top dose activity change, negative = cytotoxicity, hits mostly inhibitors | 4.3% of 94,000 active | AID 1345082; further: nearly all actives have a fitted effect of over 55% in size
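Cytotoxicity is measured as loss of cellular ATP: NIH 3T3 cells (400/well) are exposed to compound for 48 or 72 hr at 37 °C, then CellTiter-Glo luminescence is imaged after 10 min at room temperature.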
* marks the source's active call; other numbers are inactive results; i = inactive; ? = inconclusive; / = not tested or not shown; [ ] = remark or other dose. Unless noted, the call rests on the fitted dose curve; in most records, active means well fitted curve in the direction sought with a large enough effect; inconclusive means small, poorly fitted or top-dose-only effect, or another doubt; inactive means no such curve, though single readings can be large; an effect the other way counts as inactive or inconclusive. On the % scale 0 is the no-effect control and ±100 the full control effect; potency means the concentration at half of the fitted maximal effect.

SMILES | NPR1 antag | FLuc inh | HEK293 tox | NIH3T3 tox
Cc1ccc(CC(=O)NC2CCN(c3cc(-c4cccs4)[nH]n3)C2)cc1 (stereo not given) | -23% | i | ? | ?
CC#CCn1cc2c3c(cccc31)[C@H](CC(C)C)N[C@H](C(=O)NCc1cccs1)C2 | -15%[70.6 µM] | i | 71µM* | ?
Cc1nc(CN2C[C@H](C(=O)NCc3cccc(F)c3)C[C@@H]2c2ccc(F)cc2)cs1 | -2%[70.6 µM] | i | 89µM* | ?
O=C(Nc1ccccc1Cl)N1CCCC2(C1)Nc1cccnc1NC2=NC1CCCC1 (stereo not given) | -12% | i | ? | 45µM*
CN1CCC(N2CCC[C@@H](O)[C@H](NC(=O)c3ccc(OCc4ccccc4)cc3)C2)CC1 | 7% | i | 79µM* | ?
Cc1cc(C)cc(-c2ccc(CN3CCCC3C(=O)NCc3ccc4c(c3)OCO4)cc2)c1 (stereo not given) | / | / | 50µM* | 35µM*
COc1ccc(N2CCN(c3nc(C(=O)NCc4ccc(F)cc4F)cs3)CC2)cc1 | ? | i | 35µM* | ?
CC(C)NC(=O)c1ccc2oc(-c3ccccn3)nc2c1 | / | / | ? | -29%
Cc1cc(F)ccc1-c1cccc(COc2cnc3c(ccn3CC(=O)O)c2)c1 | -1%[70.6 µM] | i | ? | -10%[138 µM]
CSc1ccc(CNC(=O)c2cc3c(=O)[nH]c(C)cn3n2)cc1 | 9% | 13µM* | -9% | -25%
COc1cccc(-c2ccc(CN3CCCC(NC(=O)c4cccnc4)C3)cc2)c1 (stereo not given) | / | / | 28µM* | ?
COc1ccc(CC(=O)NC2CCN(C(=O)c3ccc(-c4ccccc4OC)cc3)CC2)cc1 | / | / | ? | 40µM*
Cc1cc(C)cc(-c2ccc(CN3CCCC(N[S+](C)(=O)[O-])C3)cc2)c1 (stereo not given) | / | / | 40µM* | ?
O=C(NCc1cccc(Cl)c1)c1cnc2c(c1)N(C(=O)Cc1ccc(O)cc1)CCC2 | -9%[70.6 µM] | i | ? | ?
Cc1ncc(CN2CCCC2C(=O)Nc2ccc(-c3cccc(F)c3)cc2)[nH]1 (stereo not given) | -2% | i | ? | ?
C=CCOc1c(OC)ccc2c1CN(CC1CC1)C(=O)CCN2CC(O)COc1ccc(OC)cc1 (stereo not given) | / | / | 40µM* | ?
COc1ccc(CN2C[C@H]3CN(Cc4ccc(Cl)cc4)CCN3C2=O)cc1 | ? | i | 71µM* | ?
CC(C)Oc1ccc(CN2CCC(CO)(Cc3ccccc3Cl)CC2)cc1CO | 0% | i | ? | 25µM*
O=C(c1nn(CC2CC2)c2c1CNCC2)N1CCC(Cc2ccccc2)CC1 | / | / | ? | 40µM*
COc1ccc(CNC(=O)c2cc3n(n2)CC(c2ccc4c(c2)OCO4)OC3)cc1OC (stereo not given) | -19% | i | ? | ?
CSc1cccc(NC(=O)Cn2c(-c3ccc(Cl)cc3)nc(C)c(CCO)c2=O)c1 | -7% | i | 32µM* | -13%
CCN1c2cc(C(=O)Nc3cc(C)cc(C)c3)ccc2C(=O)N2CCCCC21 (stereo not given) | -4% | i | 28µM* | ?
CC(NC(=O)c1csc(N2CCN(c3ccccc3F)CC2)n1)c1ccccc1 (stereo not given) | 3% | i | 45µM* | ?
Cc1ccc(NC(=O)Cn2c(N3CCC(C)CC3)nc(C)cc2=O)c(C)c1 | -2% | i | ? | ?
O=C1CN(C(=O)c2cccc(C(F)(F)F)c2)CC(O)CN1Cc1ccc(Cl)cc1 (stereo not given) | / | / | ? | -23%
SMILES | NPR1 antag | FLuc inh | HEK293 tox | NIH3T3 tox
COc1ccc(Cc2nnc3ccc(C(=O)NCCCc4ccccc4)cn23)cc1 | / | / | -22% | ?
CN1c2cccnc2CN(Cc2ccc(OC(F)(F)F)cc2)CC[C@H]1CO | 3%[70.6 µM] | i | ? | ?
CC(=O)N1CCC(Cc2ccc(C(=O)Nc3ccc(C)cc3)cc2)CC1 | 10µM* | ? | ? | ?
COCC(=O)N1CCn2c(nn(-c3ccc([N+](=O)[O-])cc3)c2=O)C1 | -2%[70.6 µM] | i | -8%[172 µM] | -28%[138 µM]
O=C1Nc2ccccc2CC12CCN(Cc1ccc(C(F)(F)F)cc1)CC2 | -9% | i | ? | -14%
COc1ccc(-c2cc(N3CCCN(C(=O)c4ccccc4OC)CC3)n[nH]2)cc1 | -2% | i | -26% | -22%
COCCNC(=O)c1ccc(OC2CCN(CCC(C)c3ccc(C)o3)CC2)c(Cl)c1 (stereo not given) | 1% | i | 89µM* | ?
CN1CCCCCCN(CC2CCCCC2)[C@H]2CCC[C@H]2C1=O | -18% | i | ? | ?
CCNC(=O)[C@@H]1C[C@H](NC(=O)CCc2ccccc2)CN1Cc1cnc[nH]1 | 1% | i | 3% | i
Cc1cccc(OCC(=O)N2CCC(c3n[nH]c(=O)n3-c3ccccc3)CC2)c1 | -13% | i | 12% | 7.1µM*
O=C(O)CCn1ncc2cc(OCC3CCN(c4ncccn4)CC3)ccc21 | 3%[70.6 µM] | 63µM* | -11%[172 µM] | 50µM*
C=CCNC(=O)c1coc(COc2ccc3c(c2)C(c2ccc(C)cc2)N(C(=O)C2CC2)CC3)n1 (stereo not given) | -20% | i | ? | ?
O=c1cc(N2CCOCC2)oc2c(-c3cccc(F)c3)nccc12 | 4%[70.6 µM] | i | ? | ?
O=C(NCCc1ccccc1)c1cc2n(n1)CC(c1ccc3c(c1)OCO3)OC2 (stereo not given) | ? | i | ? | ?
Cc1ccccc1-c1ccc2c(n1)CN(CCOc1ccccc1)C(=O)CO2 | -21%[70.6 µM] | i | ? | ?
O=C1CCN(S(=O)(=O)c2ccccc2)CCCN(Cc2cn[nH]c2-c2cccs2)CCN1 | 4% | i | 1% | -18%
N#Cc1ccc(CN2CCC3(C2)NC(=O)c2ccccc2O3)cc1 (stereo not given) | -3%[70.6 µM] | i | i | 2%[138 µM]
COc1ccccc1-c1cccc(C(=O)N2CCN(C(=O)Cc3ccccn3)CC2)c1 | / | / | -15% | -27%
COc1ccc(C(=O)N2CCOCC3(CN(Cc4cccc(Cl)c4)C3)C2)cc1OC | -2%[70.6 µM] | i | 45µM* | ?
O=C(CC(c1ccccc1)c1ccccc1Cl)N(Cc1cccnc1)C1CC1 (stereo not given) | -26% | i | 35µM* | ?
COc1ccc(-c2cc(-c3cn[nH]c3)c3cncn3c2)cn1 | -3%[70.6 µM] | i | ? | ?
COc1ccccc1CCC(=O)N1CCC2(CC1)NC(=O)N(c1ccccc1)N2 | -8% | i | ? | ?
CNC(=O)[C@H]1C[C@H](Oc2ccccc2)CN1Cc1cccn1C | -16% | i | ? | 4%
CC(C)NC(=O)C1CCCN(Cc2cccc(-c3ccsc3)c2)C1 (stereo not given) | / | / | 45µM* | ?
O=C1Nc2ccccc2C12CN([S+](=O)([O-])c1cccc(C(F)(F)F)c1)C2 | / | / | -22% | ?
COCCNC(=O)CN1CN(c2ccccc2)C2(CCN(C(=O)C3CCCCC3)CC2)C1=O | 1% | i | -4% | -24%
